Out of some 69,000 compounds screened, about 8,600 (12%) showed an effect of 50% or more. For the sample, strong results were picked, then their nearest neighbours and some compounds at random.
system: Plasmodium berghei; assay: Screen against P. berghei liver stage (PbLuc), transformed with Luciferase, at 10uM; format: functional, HepG2; conditions: tested at 10 uM

Row | SMILES | INHIBITION
1 | COc1cccc(CC(=O)NCC(Cc2ccc(F)cc2)C(N)=O)c1 (stereo not given) | 8.99%
2 | CN1CCN(c2ncc3c(c2C(=O)O)CCN(C2CCOC2)C3)CC1 (stereo not given) | 58.5%
3 | O=C(c1ccco1)N1CC[C@H]2C[C@@H](c3nccs3)O[C@@H]2C1 | -7.59%
4 | NC(=O)c1cncc(N2CCN(Cc3ccc(F)cc3Cl)CC2)n1 | 69.3%
5 | Cc1ncnc2c1CCN(CC(=O)N(C)C)CC2 | 53%
6 | CCc1ccc(C(=O)NC2CCc3nc(C)cn3C2)o1 (stereo not given) | 2.75%
7 | CCCNC(=O)CCNC(=O)N1CCC(=Cc2ccccc2)CC1 | 9%
8 | CCCC1CCN(C(=O)c2coc(COc3ccc(OC)cc3)n2)C1 (stereo not given) | 19.5%
9 | CCCS(=O)(=O)N1CCC2(CC1)CN(C(=O)N(C)C)c1ccccc12 | 10.7%
10 | CCc1ccc(C(C)NC(=O)c2ccc(CS(C)(=O)=O)o2)cc1 (stereo not given) | 50.8%
11 | O=C(c1cc(Cl)c2c(c1)OCO2)N1CCCC(n2cncn2)C1 (stereo not given) | 29.7%
12 | CC(C)(C)OC(=O)N1CCCc2ccc(NCc3cc[nH]c3)cc21 | 92.1%
13 | CNC(=O)[C@H]1C[C@@H]2CN(Cc3cccnc3OC)C[C@@H]2N1C(C)C | 33.4%
14 | Cc1ccc(N2CCCN(C(=O)c3cccc4c3ccn4C)CC2)nn1 | 38.5%
15 | COc1ccc(C)cc1C(=O)N1CCCC(n2nc(C)nc2C)C1 (stereo not given) | -9.37%
16 | CCNC(=O)N1CC2=CC(C)(C)COc3ccc(OC)c(c32)C1 | 22.2%
17 | O=C(NCc1ccco1)[C@@H]1CC[C@@H]2[C@@H](CCN2CC2CC2)O1 | 12.3%
18 | CCCN1CCCC2(CCN(S(=O)(=O)c3cc(C)nn3CC)C2)C1=O (stereo not given) | 21.2%
19 | CC[C@@H](CO)NC(=O)c1cccc(CCC(C)(C)O)c1 | 5.78%
20 | Cn1ncc2c(=O)[nH]c(CN3CCCc4cc(F)ccc43)nc21 | 31.7%
21 | CC(C)[C@@H]1CN(C(=O)c2ccc3c(c2)CCCO3)C[C@H]1NS(C)(=O)=O | 71.1%
22 | COC(=O)CN(C(=O)C(C)c1c(F)cccc1F)c1cccc(C)n1 (stereo not given) | 76%
23 | CCSc1ccccc1C(=O)NCC1CCN(Cc2ccsc2)CC1 | 13.6%
24 | c1cc(CNCC2CNc3ccnn3C2)cc(OC2CCCCC2)n1 (stereo not given) | 40.2%
25 | Cc1ccc(C(=O)N(C)Cc2ccc(Br)o2)c(=O)[nH]1 | 38.6%
26 | CC(=O)N(Cc1noc(C)n1)C1CCN(CC(=O)N(C)C2CC2)C1 (stereo not given) | 7.3%
27 | NC(=O)c1cc(CC2CCCN(c3cnccn3)C2)ncn1 (stereo not given) | -32.7%
28 | Cc1cnn(CC2CCCN2CC(=O)Nc2nccs2)c1 (stereo not given) | -12.1%

Row | SMILES | INHIBITION
29 | CC(=O)N1CCc2nc(C3CCN(c4ncccn4)C3)ncc2C1 (stereo not given) | -0.902%
30 | Cc1ccc(-c2ncc(C(=O)N3CCCC(CCN)C3)c(O)n2)cc1 (stereo not given) | 53.8%
31 | O=C(CNCCn1cccn1)NCC1(c2ccccc2)CCCC1 | -23.9%
32 | Cn1ncnc1CNc1ccccc1C(=O)NC(C)(C)C | 1.2%
33 | CN(C)CCn1c2c(ccc1=O)CC(NC(=O)c1ccsc1)CC2 (stereo not given) | 37.5%
34 | Cn1c(=O)[nH]c(=O)n2c(CC(=O)Nc3ccc(Cl)c(Cl)c3)cnc12 | 20.1%
35 | Cn1c2c(c(=O)n1C)CN(S(=O)(=O)c1cccs1)CCC2 | 18.7%
36 | O=C(NCC(F)F)c1cc(-c2ccccc2)nc2ncnn12 | 60.2%
37 | COc1cccc(CNCc2c(C(C)C)nn(C)c2N(C)C)c1OC | -7.84%
38 | CCC(O)Cn1nc(-c2ccc(C(=O)O)cc2)cc1-c1cccc(F)c1 (stereo not given) | 19.75%
39 | Cc1ccc(-n2ncc(C(=O)NC3CC(C)(C)NC(C)(C)C3)c2N)cc1 | -21.1%
40 | Cc1cc(C)n(CC(=O)N2CCCCC2CCN2CCCC2=O)c(=O)n1 (stereo not given) | 44.2%
41 | COCCCS(=O)(=O)N1CCN(C(C)(C)CO)CC1 | 27.65%
42 | CC(C)NC(=O)[C@H]1CCS(=O)(=O)[C@@H]2CN(c3ncccn3)C[C@H]12 | 0.164%
43 | CN(CC1(CO)CC1)C(=O)C1CCC(=O)N(Cc2ccc(Cl)cc2)C1 (stereo not given) | 70.4%
44 | Cc1cccc(C)c1OCCNC(=O)CN1CCN(C)CC1C (stereo not given) | -17.7%
45 | Cc1nc(CN2CCN(Cc3nccn3C)CC2)no1 | 33.7%
46 | CCn1cnnc1CNC(=O)N1CCN(c2ccc(OC)cc2)CC1 | 36.1%
47 | O=C(c1cocn1)N1CCC2(CC1)CC(Oc1ccccn1)CO2 (stereo not given) | -0.804%
48 | COC(=O)CCN(C)C(=O)c1ccc(-c2cscn2)cc1 | 67.3%
49 | Cc1ccc(C(=O)N(C2CC2)C2CC(=O)NC2=O)cc1F (stereo not given) | 50.3%
50 | COCC(=O)NC(C)c1cccc(Br)c1 (stereo not given) | -60.9%
51 | Cc1cc(C(=O)N2CCCC(C(=O)c3nccn3C)C2)c(=O)[nH]c1C (stereo not given) | 25.9%
52 | Cc1cccc(OC2CN(C(=O)C3CC(=O)N(C4CC4)C3)C2)c1 (stereo not given) | 31.4%
53 | CC(C)NC(=O)NC(C)c1nc(-c2ccccc2)cs1 (stereo not given) | 15.7%
54 | CC(=O)N1[C@H](CN(C)C)C[C@@H]2CN(C(=O)c3occc3C)CC[C@@H]21 | 12.4%
55 | Cc1noc([C@@H]2C[C@H]3OCC[C@H]3N(S(=O)(=O)N(C)C)C2)n1 | -13%
